# Values joined by “and” are separate entries in the source; they are usually repeats but may differ in a detail not shown here. Identical values can stand only once. Active and inactive are the calls of the source. How the source made its calls: active means hit-call score of the fitted dose curve at least 0.9, where 1 is the maximum; inconclusive means response in the unintended direction; inactive means score below 0.9.
# System: SERPINA7 (gene 6906)
# Test: CCTE_GLTED_hTBG: CCTE's human Thyroxine-binding Globulin (TBG) Inhibition Assay, Great Lakes Toxicology and Ecology Division (GLTED) Lab (AID 2284343);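 further: active chemicals lower fluorescence versus DMSO baseline by displacing probe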
# Description: CCTE_GLTED_hTBG is a cell-free, single-readout assay designed to test the chemicals' ability to displace T4 from the human thyroxine-binding globulin (TBG) protein. TBG is incubated in presence of test chemical for 2 hours during which disrupting chemicals displace ANSA from the TBG protein. Results read fluorescence at 380 excitation and 475 emission.CCTE_GLTED_hTBG is the assay component measured from the CCTE_GLTED_hTBG assay. It is designed to make measurements of fluorescent polarization, using a form of binding reporter, as detected with Fluorescence signals by Fluorescence technology.Data from the assay component CCTE_GLTED_hTBG was analyzed at the assay endpoint CCTE_GLTED_hTBG in the positive analysis fitting direction relative to DMSO as the negative control and baseline of activity. Using a type of binding reporter, loss-of-signal activity can be used to understand a chemical's ability to displace T4 from thyroxine-binding globulin. To generalize the intended target to other relatable targets, this assay endpoint is annotated to the 'transporter' intended target family, where the subfamily is 'hormone carrier protein'.
# Human transthyretin (TTR) assay, developed at Great Lakes Toxicology and Ecology Division (GLTED) within the EPA's Center for Computational Toxicology and Exposure (CCTE), is designed to test the chemicals' ability to displace T4 from the TTR protein. TTR (0.5uM) is incubated in presence of test chemical for 2 hours during which disrupting chemicals displace ANSA from the TTR protein. Results read fluorescence at 380 excitation and 475 emission.
SMILES,AC50,outcome
CC(C)c1cccc(C(C)C)c1O,44.1 µM (active),–
C[C@H]1CCCC(=O)CCC/C=C/c2cc(O)cc(O)c2C(=O)O1,50 µM (active),–
O=C1C(Cl)=C(Cl)C(=O)c2ccccc21,43.7 µM (active),–
O=C(Cc1ccccc1)c1ccccc1,10 µM (active),–
O=C1C2(Cl)C3(Cl)C4(Cl)C(Cl)(Cl)C5(Cl)C3(Cl)C1(Cl)C5(Cl)C24Cl (stereo not drawn),–,inactive
COP(=O)(OC)O/C(=C\Cl)c1cc(Cl)c(Cl)cc1Cl,10.1 µM (active),–
CCCCCCCCc1ccc(O)cc1,36 µM (active),–
CCOP(=S)(OCC)Oc1nc(Cl)c(Cl)cc1Cl,18.6 µM (active),–
ClC1(Cl)C2(Cl)C3(Cl)C4(Cl)C(Cl)(Cl)C5(Cl)C3(Cl)C1(Cl)C5(Cl)C24Cl (stereo not drawn),–,inactive
O=C(O)C(F)(F)C(F)(F)C(F)(F)C(F)(F)C(F)(F)C(F)(F)C(F)(F)C(F)(F)C(F)(F)C(F)(F)F,2.7 µM (active) and 47.2 µM (active),–
CC(C)(C)CC(C)(C)c1ccc(O)cc1,5.79 µM (active),–
COP(=S)(OC)Oc1ccc(Sc2ccc(OP(=S)(OC)OC)cc2)cc1,2.89 µM (active),–
CC1(C)CCC(Cc2ccc(Cl)cc2)C1(O)Cn1cncn1 (stereo not drawn),30.1 µM (active),–
O=[N+]([O-])c1ccc(O)c([N+](=O)[O-])c1,21.9 µM (active),–
CC(C)(c1ccccc1)c1ccc(O)c(C(C)(C)c2ccccc2)c1,7.35 µM (active),–
Oc1ccc(-c2ccccc2)cc1,31.2 µM (active),–
COc1cc(-c2ccc(N)c(OC)c2)ccc1N,19.3 µM (active) and 32.2 µM (active),–
CCC(C)(C)c1ccc(O)c(C(C)(C)CC)c1,13.3 µM (active),–
